The test system of the assay is PPARg:RXRa (NR concentration 180 nM, RXRa partner concentration 90 nM). Description: PBM binding z-score (relative to random genomic background probes); higher = stronger binding; sequences stand for … in GC…GCGATTGACAGCGTAGAATGAAGG
An outline of the steps:
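Ligand-free nuclear receptor dimers were bound for 1 h to custom Agilent 4×180K protein-binding microarrays. Detection used antibodies against each partner (one per run). Binding z-scores rest on regression-normalized fluorescence, with random background probes as the reference.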
The sequence TGAATGAGGTTACAAGATCAGGGAACGTTGCAAA yielded a PBM binding z-score of 2.14.

The sequence CCTCGGAGGACAGAAGGACAGAGCTGTCCGCTTT showed a PBM binding z-score of -0.176.

ATCCAAAGGTCGTGAGGTGAGTATACAGAAAGGC: the PBM binding z-score is 5.62.

Regarding CCTTACGGGTGACGAGGTTATAGCACGACGAGCG, the PBM binding z-score stood at 1.89.

The sequence CCGACTGGGGCAAGGTTACGATAACGCACAGCCA had a PBM binding z-score of 2.79.

In turn, TATACAGGGTGAAAGGCCAGAGTACGAATGTCGA displayed a PBM binding z-score of 5.05.

Turning to CAAACTAGATCAAAGGTCAAAGTCGAGCCAACCA, the PBM binding z-score is 11.4.

For TCTTGTAGATCAACCAGGTTAAGAAAGCCTGAGT, the PBM binding z-score was -0.376.

Sequence TTAATGAGGTTAAAGATCAGGGAACGTGGCGTCG came in with a PBM binding z-score of 6.53.

Sequence ACTCGGCGGACAAAGGTCAGAGCTACGCCAGTGA registered a PBM binding z-score of 4.89.

The sequence TCTATGAGTTGATTAGGGCAACCGAAACAGCGGA gave a PBM binding z-score of 0.39.

ATCTCTAGGTAACGAAGTTCAGTGAATGCCGAAC showed a PBM binding z-score of 0.812.

In the case of CTCGAAAGGTCGGTTGAGTTGAGTATACGGATAA, the PBM binding z-score was 0.295.

ACTATTAGTTGATTTAGGGCAACCGATACGACGC: the PBM binding z-score amounted to 0.99.

On to AGAATGAGGTTATTGAGATCAGGGAATTGCGGTC, for which the PBM binding z-score came to 1.67.

As for ATCTCTAGGTAAGACTCAGTTCAGTGAAGAACGC, the PBM binding z-score was -0.0322.

CCTATTAGTTGACCATACGGGCAACCGAAGCTCG: the PBM binding z-score was 0.305.

The sequence TTACCAAGGTGAAAGGTCCTTGATGCACGCCTTG yielded a PBM binding z-score of 5.66.

CCTAGTTGGTCCAGGTCACACACGCTATAGGTAC gave a PBM binding z-score of 1.47.

In the case of CCTCGGAGGACAGGAGGTCAGAGCTGTCCGCTTT, the PBM binding z-score was -0.08.

As to GTACCAAGGTGAATAGATCGTTGATGAGTAGGCG, the PBM binding z-score stood at 0.853.

In turn, CCTACTGGGCCACGAAAGGTCGTTGATTCAGTGA came in with a PBM binding z-score of 2.53.

The record behind these values is the supplement of paper PMC6555819.
